We go through eleven molecules from PubChem BioAssay (EPA / NIEHS).

Active and inactive are the calls of the source. The calls were made as follows, unless noted: active = hit-call score of the fitted dose curve at least 0.9, where 1 is the maximum; inactive = score below 0.9.

Broadly, the AC50 is the concentration giving half of the maximal activity seen.

Read-out in assay [1]: Transforming Growth Factor (TGFB1), TGFB1 (gene 7040)
In words: LTEA_HepaRG_TGFB1: Life Technologies and Expression Analysis (LTEA) Assay for Transforming Growth Factor (TGFB1) Transporter using HepaRG (AID 2283533). Particulars: mRNA level, 48 h; actives raise or lower the signal. The essentials:
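HepaRG, 48 h post-plating, switched to serum-free induction medium; chemicals 100 uM top, half-log, 8 pts, 0.5% DMSO, dup; 48 h exposure; RNA → Fluidigm TaqMan qRT-PCR; norm ACTB/GAPDH/POLR2A; bidirectional fit vs DMSO.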

Read-out in a further assay: TIMP1, TIMP1 (gene 7076)
Description: LTEA_HepaRG_TIMP1: Life Technologies and Expression Analysis (LTEA) Assay for TIMP1 using HepaRG (AID 2283534).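 As to outcome: TaqMan qRT-PCR signal normalized to ACTB GAPDH and POLR2A housekeeping genes.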 Particulars: mRNA level, 48 h; actives raise or lower the signal. In outline:
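Readout is TIMP1 mRNA level measured by qRT-PCR and normalized to three housekeeping genes. Human HepaRG cells were treated for 48 h in duplicate at eight concentrations up to 100 uM (0.5% DMSO); gain or loss fitted against DMSO.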

Read-out in assay [2]: Tumor necrosis factor receptor 1 (TNFRSF1A), TNFRSF1A (gene 7132)
Description: LTEA_HepaRG_TNFRSF1A: Life Technologies and Expression Analysis (LTEA) Assay for Tumor necrosis factor receptor 1 (TNFRSF1A) using HepaRG (AID 2283535). Particulars: mRNA level, 48 h; actives raise or lower the signal. In outline:
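Read-out is TNFRSF1A transcript level by TaqMan qRT-PCR, normalized to three housekeeping genes, scored as gain or loss of signal versus 0.5% DMSO. Human HepaRG cells received test chemicals for 48 h at up to 100 uM (half-log series).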

Read-out in assay [3]: Thyroid Hormone Responsive (THRSP), THRSP (gene 7069)
In words: LTEA_HepaRG_THRSP: Life Technologies and Expression Analysis (LTEA) Assay for Thyroid Hormone Responsive (THRSP) using HepaRG (AID 2283536). Particulars: mRNA level, 48 h; actives raise or lower the signal. In outline:
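THRSP transcript quantified by Fluidigm qRT-PCR against three housekeeping genes after 48 h chemical exposure of HepaRG cells in serum-free induction medium; eight-point half-log series, top 100 uM, 0.5% DMSO vehicle, duplicate wells.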

Read-out in assay [4]: Cellular tumor antigen p53 (Homo sapiens) (UniProt P04637)
Description: LTEA_HepaRG_TP53: Life Technologies and Expression Analysis (LTEA) Assay for Tumor Protein P53 (TP53) using HepaRG (AID 2283537). Particulars: mRNA level, 48 h; actives raise or lower the signal. In outline:
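HepaRG, 48 h exposure, top 100 uM, half-log 8-point, 0.5% DMSO vehicle, duplicates. Read: TP53 mRNA by TaqMan qRT-PCR, normalised to ACTB/GAPDH/POLR2A; bidirectional fit vs DMSO.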

Read-out in assay [5]: UDP glucuronosyltransferase (UGT1A1), UGT1A1 (gene 54658)
In words: LTEA_HepaRG_UGT1A1: Life Technologies and Expression Analysis (LTEA) Assay for UDP glucuronosyltransferase (UGT1A1) using HepaRG (AID 2283538). Particulars: mRNA level, 48 h; actives raise or lower the signal. In outline: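 HepaRG, 48 h chemical exposure (top 100 uM, half-log 8-pt, 0.5% DMSO vehicle), duplicate wells; qRT-PCR (TaqMan, Fluidigm array) for UGT1A1 mRNA, housekeeping-normalized; bidirectional curve fit vs DMSO baseline.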

Read-out in assay [6]: UDP glucuronosyltransferase (UGT1A6), UGT1A6 (gene 54578)
In words: LTEA_HepaRG_UGT1A6: Life Technologies and Expression Analysis (LTEA) Assay for UDP glucuronosyltransferase (UGT1A6) using HepaRG (AID 2283539). Particulars: mRNA level, 48 h; actives raise or lower the signal. The essentials: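 HepaRG, 48 h post-plating switch to serum-free induction medium; chemical 48 h, 100 uM top, half-log x8, duplicate, 0.5% DMSO. Phenobarbital 1mM induction control. UGT1A6 mRNA by TaqMan qRT-PCR; gain/loss fit vs DMSO.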

Read-out in assay [7]: X-box binding protein 1 (XBP1), XBP1 (gene 7494)
In words: LTEA_HepaRG_XBP1: Life Technologies and Expression Analysis (LTEA) Assay for X-box binding protein 1 (XBP1) using HepaRG (AID 2283540). Particulars: mRNA level, 48 h; actives raise or lower the signal. The essentials: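 Transcript levels of XBP1, measured by qRT-PCR and normalised to three housekeeping genes, were fitted bidirectionally relative to 0.5% DMSO controls. Human HepaRG cells received eight-point half-log dilutions from 100 uM for 48 h.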

Assay [8] can be described thus: LTEA_HepaRG_LDH_cytotoxicity: Cytotoxicity Assessment in the Life Technologies and Expression Analysis (LTEA) Assay (AID 2283563; active = hit-call score of the fitted dose curve at least 0.9, where 1 is the maximum). In outline: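 Cells were thawed and plated for 48 h. Medium was then replaced with serum-free induction medium. Chemicals (8 half-log points, maximum 100 uM, 0.5% DMSO) were added in duplicate for 48 h, after which spent medium was assayed for LDH.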

Cellular tumor antigen p53 (Homo sapiens), sequence (P04637 whole entry, looked up): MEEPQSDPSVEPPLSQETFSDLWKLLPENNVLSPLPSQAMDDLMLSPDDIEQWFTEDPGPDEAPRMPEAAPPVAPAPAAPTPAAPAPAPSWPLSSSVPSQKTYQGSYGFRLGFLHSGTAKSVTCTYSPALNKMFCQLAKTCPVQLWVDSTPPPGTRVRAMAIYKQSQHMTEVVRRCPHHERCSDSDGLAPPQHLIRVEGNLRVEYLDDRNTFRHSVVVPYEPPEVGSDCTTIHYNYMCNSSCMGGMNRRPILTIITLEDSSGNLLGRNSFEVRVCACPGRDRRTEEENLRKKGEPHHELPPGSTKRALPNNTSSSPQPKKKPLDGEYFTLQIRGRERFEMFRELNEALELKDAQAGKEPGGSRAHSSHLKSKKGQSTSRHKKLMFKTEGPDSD

`CC(=O)OCCC(C)C`: the outcome in assay [1] was “inactive”; with TIMP1, TIMP1 (gene 7076) it was “inactive”; in [2], “inactive”; in assay [3], “inactive”; in assay [4] it was “inactive”; in assay [5] it was “inactive”. For the same molecule, the call in assay [6], in assay [7] and in [8] was inactive.
On to `CCOC(=O)COc1ccc2c(c1)CC(NCC(O)c1cccc(Cl)c1)CC2` (centres undefined), for which the outcome in [1] was “inactive”; with TIMP1, TIMP1 (gene 7076), “inactive”; in assay [2], “inactive”; in assay [3] it was “inactive”; in assay [4] it was “inactive”; in assay [5] it was “inactive”. Moreover, the molecule was called inactive in assay [6] and in assay [8]. Moreover, the AC50 in assay [7] is 45.8 µM (active).
On to `COc1ccc(-n2nc(C(F)F)cc2-c2ccc(S(C)=O)cc2)cc1` (centres undefined), for which the outcome is “inactive” in [1]; “inactive” with TIMP1, TIMP1 (gene 7076); “inactive” in [2]; “inactive” in assay [3]; “inactive” in assay [4]; “inactive” in [6]. Moreover, the outcome in assay [7] and in assay [8] was inactive. The AC50 in assay [5] is 39.6 µM (active).
For the molecule `C1N2CN3CN1CN(C2)C3`, the outcome was “inactive” in [1]; “inactive” in the assay with TIMP1, TIMP1 (gene 7076); “inactive” in assay [2]; “inactive” in [3]; “inactive” in [4]; “inactive” in assay [5]. Further, the call in [6], in assay [7] and in assay [8] was inactive.
Turning to `O=C(OC[C@H]1O[C@@H](OC(=O)c2cc(O)c(O)c(OC(=O)c3cc(O)c(O)c(O)c3)c2)[C@H](OC(=O)c2cc(O)c(O)c(OC(=O)c3cc(O)c(O)c(O)c3)c2)[C@@H](OC(=O)c2cc(O)c(O)c(OC(=O)c3cc(O)c(O)c(O)c3)c2)[C@@H]1OC(=O)c1cc(O)c(O)c(OC(=O)c2cc(O)c(O)c(O)c2)c1)c1cc(O)c(O)c(OC(=O)c2cc(O)c(O)c(O)c2)c1`, the AC50 is 2.96 µM (active) in assay [1]; 15.2 µM (active) with TIMP1, TIMP1 (gene 7076); 6.1 µM (active) in assay [3]; 4.95 µM (active) in assay [4]; 4.66 µM (active) in [5]; 5.4 µM (active) in assay [6]. Moreover, the molecule was called inactive in assay [2], in assay [7] and in [8].
As for `CN(C)c1ccc(N=NS(=O)(=O)O)cc1`, the outcome is “inactive” in assay [1]; “inactive” with TIMP1, TIMP1 (gene 7076); “inactive” in [4]; “inactive” in assay [5]; “inactive” in [6]; “inactive” in assay [7]. The molecule was called inactive in assay [8]. The results for the AC50 in assay [2] and in [3] were 12.3 µM (active) and 11.1 µM (active), respectively.
With `CC1=CC(=O)CC(C)(C)C1`, the outcome in assay [1] is “inactive”; with TIMP1, TIMP1 (gene 7076) it was “inactive”; in [2], “inactive”; in assay [3], “inactive”; in assay [4], “inactive”; in assay [5], “inactive”. In addition, the molecule was classed as inactive in [6], in assay [7] and in [8].
With `CC(C)CCCCCCCOC(=O)CCCCC(=O)OCCCCCCCC(C)C`, the outcome in [1] is “inactive”; with TIMP1, TIMP1 (gene 7076), “inactive”; in assay [2] it was “inactive”; in assay [3], “inactive”; in [4], “inactive”; in [5], “inactive”. Moreover, the result in assay [6], in assay [7] and in [8] was inactive.
For `Cc1c(-c2cccnc2)c2ccccc2n1CCCCC(=O)O`, the outcome is “inactive” in assay [1]; “inactive” in the assay with TIMP1, TIMP1 (gene 7076); “inactive” in assay [2]; “inactive” in assay [3]; “inactive” in assay [4]; “inactive” in assay [5]. The outcome in assay [6], in assay [7] and in [8] was inactive.
As to `CC[C@H]1OC(=O)[C@H](C)[C@@H](O[C@H]2C[C@@](C)(OC)[C@@H](O)[C@H](C)O2)[C@H](C)[C@@H](O[C@@H]2O[C@H](C)C[C@H](N(C)C)[C@H]2O)[C@](C)(O)C[C@@H](C)C(=O)[C@H](C)[C@@H](O)[C@]1(C)O`, the outcome in assay [1] was “inactive”; in the assay with TIMP1, TIMP1 (gene 7076), “inactive”; in assay [2], “inactive”; in [3], “inactive”; in assay [4], “inactive”; in [6], “inactive”. In addition, the outcome in assay [7] and in [8] was inactive. Besides, in assay [5], the AC50 was 8.69 µM (active).
As to `CN(C)c1ccc(Cc2ccc(N(C)C)cc2)cc1`, the outcome in assay [1] was “inactive”; with TIMP1, TIMP1 (gene 7076), “inactive”; in [2], “inactive”; in assay [4] it was “inactive”; in assay [7] it was “inactive”; in assay [8], “inactive”. Moreover, the AC50 in assay [3] is 19.5 µM (active); in assay [5], 11.5 µM (active); in assay [6], 85.6 µM (active).
